Screens deposited in PubChem by National Center for Advancing Translational Sciences (NCATS).
ALOX15 inhib: qHTS Assay for Inhibitors of 15-hLO (15-human lipoxygenase); Potency, µM (highest dose often 57.1 µM), actives largely listed as inhibitors; Polyunsaturated fatty acid lipoxygenase ALOX15 (Homo sapiens), P16050; 74,000 compounds, 1.4% hits; purified 15hLO-1, xylenol orange hydroperoxide absorbance; further: nearly all actives have a fitted effect of over 55% in size
Target sequence (P16050 whole entry, looked up): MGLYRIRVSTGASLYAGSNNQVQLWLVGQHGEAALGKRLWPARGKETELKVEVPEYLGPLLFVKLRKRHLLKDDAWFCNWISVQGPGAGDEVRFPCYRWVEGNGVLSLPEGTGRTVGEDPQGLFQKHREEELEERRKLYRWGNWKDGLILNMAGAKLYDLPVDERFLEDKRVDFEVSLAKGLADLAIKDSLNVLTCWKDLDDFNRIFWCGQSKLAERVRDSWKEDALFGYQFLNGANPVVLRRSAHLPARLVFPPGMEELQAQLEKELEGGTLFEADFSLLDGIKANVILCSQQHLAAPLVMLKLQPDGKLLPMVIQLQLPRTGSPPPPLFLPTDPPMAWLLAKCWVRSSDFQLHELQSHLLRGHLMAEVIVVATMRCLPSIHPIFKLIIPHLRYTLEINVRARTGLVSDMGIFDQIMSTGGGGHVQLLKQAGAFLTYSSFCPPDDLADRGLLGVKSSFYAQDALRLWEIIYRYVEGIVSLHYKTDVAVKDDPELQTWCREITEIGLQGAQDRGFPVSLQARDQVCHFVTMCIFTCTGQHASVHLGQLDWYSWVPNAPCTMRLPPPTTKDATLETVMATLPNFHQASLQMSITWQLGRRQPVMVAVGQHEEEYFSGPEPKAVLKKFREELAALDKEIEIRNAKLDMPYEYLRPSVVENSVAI
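Purified human 15hLO-1 (40 nM) in 25 mM Hepes pH 7.5, 0.01% Triton X-100, preincubated 15 min RT with compound, then 50 uM arachidonic acid for 6 min. Hydroperoxide read by ferrous/xylenol orange, 30 min; 573/405 nm absorbance ratio gave progress.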
Tau fil binding: qHTS Assay for Tau Filament Binding. Microtubule-associated protein tau (Homo sapiens), P10636. recombinant tau filaments, thioflavin S fluorescence, 15 h; filaments grown with octadecylsulfate alongside compound. Potency, µM (top dose mostly 57.1 µM). 71,000 compounds, 2% hits;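 further: actives lower thioflavin S fluorescence by blocking filaments or displacing dye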
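Recombinant tau protein (human, 1 uM final) plus 30 uM ODS in HEPES pH 7.4 with NaCl, DTT and thioflavine S. Compound present from the start; fluorescence at 510 nm after 15 h, 37 C.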
Hsp90 Hop PPI: qHTS Assay for Disrupters of an Hsp90 Co-Chaperone Interaction; AID 595, 2007; 71,000 compounds, 0.44% hits; Potency, µM (doses to about 57 µM); Hsp90 C-terminal peptide / TPR2A (Hop) interaction, human; AlphaScreen TPR2A-His6 binding biotin-Hsp90 C-terminal peptide; active means well fitted curve in either direction with a large enough effect; inconclusive means small, poorly fitted or top-dose-only effect, or another doubt
ERK AVP inh: qHTS Assay for Inhibitors of the ERK Signaling Pathway using a Homogeneous Screening Assay; HEK293-V1b, vasopressin-stimulated pERK AlphaScreen; Potency, µM (highest dose often 57.5 µM), usual class: inhibitors; 72,000 compounds, 0.99% hits; further: nearly all actives have a fitted effect of over 55% in size
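V1b-HEK293 cells; cpd 30 min 37C; 25 nM vasopressin 5 min; lyse 10 min; AlphaScreen beads 5 hr RT. Normalized to DMSO basal and 25 nM vasopressin; AC50 by Hill fit.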
YjeE inh: qHTS Assay for Inhibitors of YjeE. Potency, µM. AID 605, 2007. tRNA threonylcarbamoyladenosine biosynthesis protein TsaE (Escherichia coli (strain …. 71,000 compounds, 0.05% hits. purified YjeE enzyme, qHTS inhibition assay
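Fluorescence polarization of a BODIPY Texas Red–ADP probe (2 uM) bound to purified YjeE (10 uM) was read after 15 min room-temperature incubation with compounds. Loss of polarization marks inhibitors; ADP serves as titrated control.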
Pol III holo inh: qHTS Assay for Inhibitors of DNA Polymerase III Holoenzyme System; reconstituted DNA polymerase III holoenzyme replication, biochemical; Potency, µM (series often up to 57.1 µM); 71,000 compounds, 0.25% hits; AID 603, 2007
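Reconstituted *E. coli* holoenzyme (0.35 nM Pol III, 1 nM beta, 154 nM SSB, 2 nM primase) was preincubated with compound for 15 min at RT. Synthesis on 1.4 nM ssM13Gori ran 35 min, then was stopped with PicoGreen/EDTA and read as dsDNA fluorescence.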
Each line names hits and unclear results; the compound was inactive in the other large screens. Rows were chosen to be rich in hits. Some 4.2% of all compounds tested hit in one or more screens of this group. Unless noted, the call rests on the fitted dose curve; in most records, active means well fitted curve in the direction sought with a large enough effect; inconclusive means small, poorly fitted or top-dose-only effect, or another doubt; inactive means no such curve, though single readings can be large; an effect the other way counts as inactive or inconclusive.

O=C(NC1CCCC1)C(c1ccsc1)N(Cc1ccco1)C(=O)Cc1cccs1 (stereo not drawn)	ALOX15 inhib 0.398µM, Tau fil binding 15.8µM, ERK AVP inh inconclusive
O=c1c2ccccc2sn1-c1cc(S(=O)(=O)N2CCOCC2)ccc1N1CCOCC1	ALOX15 inhib 15.8µM, ERK AVP inh inconclusive, YjeE inh inconclusive
O=C(Nc1cccc(N2CCCC2)c1)c1cccs1	ALOX15 inhib inconclusive, Tau fil binding 13µM, ERK AVP inh inconclusive
Cc1cccc2cc(CN(Cc3ccco3)S(=O)(=O)c3ccc4c(c3)OCCO4)c(=O)[nH]c12	ERK AVP inh 10µM
CC(C)c1c(O)ccc2c1CCC1[C@@](C)(C=O)CCC[C@@]21C (stereo partly drawn)	none (no result: Tau fil binding, Hsp90 Hop PPI, YjeE inh, Pol III holo inh)
Cc1ccc2nc(NC(=O)CNS(=O)(=O)c3ccc(Br)s3)sc2c1	none
CCOc1ccccc1OCC(=O)Nc1ccc(N2CCCCC2)cc1	Tau fil binding 25.1µM, ERK AVP inh inconclusive
COc1ccc2cc1Oc1ccc(cc1)CC1c3cc(c(OC)cc3CCN1C)Oc1c(OC)c(OC)cc3c1C(C2)N(C)CC3 (stereo not drawn)	none (no result: Tau fil binding, Hsp90 Hop PPI, YjeE inh, Pol III holo inh)
N=c1c(C(=O)NCc2ccco2)cc2c(=O)n3ccccc3nc2n1CCc1ccccc1	ALOX15 inhib 13µM, Tau fil binding 0.63µM, ERK AVP inh inconclusive
CCC1Oc2nc(SC)nnc2-c2ccccc2N1C(=O)c1ccccc1 (stereo not drawn)	none
Cc1ccc(C)c2nc(N3CCCC3)c(C#N)cc12	ALOX15 inhib 13µM
c1csc(-c2nc3ccccc3[nH]2)c1	none
C=C(C)COc1ccc(-c2ncncc2Oc2ccc(OC)cc2)c(O)c1	Tau fil binding 20µM
Nc1cccc(NC(=O)c2cccs2)c1	none
CCOC(=O)CSc1nnc(Cn2nnc(-c3ccccc3)n2)n1CC	none
CC(=O)C1=C(O)C=C(c2ccco2)CC1c1ccco1 (stereo not drawn)	ALOX15 inhib inconclusive, Tau fil binding 20µM
CN(C)CCCN1c2ccccc2Sc2ccc3ccccc3c21	Tau fil binding 2.5µM
CCOC(=O)NC1(NC2CCCCC2)Oc2ccccc2O1	ALOX15 inhib 25.1µM
Cc1cccc(OCCCCc2c(C)n[nH]c2C)c1C	Tau fil binding 16µM, ERK AVP inh inconclusive
OC12CCCCC1C(c1ccc3c(c1)OCO3)N(Cc1cccc(F)c1)CC2 (stereo not drawn)	Tau fil binding 15.8µM
O=C(c1nc2n(n1)C(c1ccc(Cl)cc1)C=C(c1ccccc1)N2)N1CCOCC1 (stereo not drawn)	none
CC(C)C1=CC2=CC[C@@H]3[C@@](C)(C(=O)O)CCC[C@]3(C)C2CC1 (stereo partly drawn)	ALOX15 inhib 7.94µM (no result: Tau fil binding, Hsp90 Hop PPI, YjeE inh, Pol III holo inh)
O=C(O)/C=C(/C(=O)O)[C@]12CCN3CC4=CCO[C@@H]5CC(=O)N[C@@H]1[C@H]5[C@H]4C[C@H]32	none
NC(=O)c1ccccc1N=Cc1ccccn1	none
COCCSc1nc2sc3c(c2c(=O)n1-c1ccccc1)CCN(C)C3	none
O=C(O)CCC(=O)Nc1ccc(N2CCCCCC2)cc1	none
C[C@H](CC(=O)O)C(C(=O)O)C(=O)O	none
CCOC(=O)c1sc(NC(=O)CSc2nnc(Cc3ccccc3)o2)c(C#N)c1C	ALOX15 inhib inconclusive, Tau fil binding 20µM
c1ccc(-c2nn3c(C4COc5ccccc5O4)nnc3s2)cc1 (stereo not drawn)	ALOX15 inhib inconclusive
Cn1c(-c2ccc3c(c2)OCO3)cnc1NCc1cccc(Cl)c1	ALOX15 inhib 20µM, ERK AVP inh inconclusive
Cc1ccc(NC(=O)CSc2nc3ccccc3c(=O)n2CCCC(=O)N2CCCC2)cc1	none
NC([N-]/N=C/c1ccccn1)=[S]=[Fe].O=S(=O)(O)O	Hsp90 Hop PPI 1.3µM
COc1cc(OC)c(C2CC(=O)N3CN(c4ccccc4C)CSC3=C2C#N)cc1OC (stereo not drawn)	ALOX15 inhib inconclusive
CCCCOC(=O)CN1C(=O)c2ccc(C(=O)OCCCC)cc2C1=O	Hsp90 Hop PPI 25.1µM
O=C(C1CCN(S(=O)(=O)c2cccc3nsnc23)CC1)N1CC=C(c2ccccc2)CC1	ALOX15 inhib inconclusive, Tau fil binding 20µM
Brc1cc2[nH]cnc2c2ccccc12	none
CC(C)COC(=O)Cc1c(O)c2ccccc2[nH]c1=O	none
COCCn1c(=O)c(-c2cccc(C#N)c2)nc2cnc(OC)nc21	none
CN(C)CCCn1cc(C2=C(c3c[nH]c4ccccc34)C(=O)NC2=O)c2ccccc21	Tau fil binding 2µM, Hsp90 Hop PPI inconclusive, ERK AVP inh 0.794µM
Cn1c(CNc2nc3ccccc3n2C)nc2ccccc21	Hsp90 Hop PPI inconclusive
COc1cc(C(=O)NCCC(=O)NCCCN2CCCCC2C)cc(OC)c1OC (stereo not drawn)	none
CC(OC(=O)c1nsc(Cl)c1Cl)C(=O)NCc1ccco1 (stereo not drawn)	none
O=C(CSc1nc2ccc(S(=O)(=O)N3CCOCC3)cc2[nH]1)N1CCOCC1	ALOX15 inhib 7.94µM
O=c1c(-c2ccc(Cl)cc2)nc2cnc(N3CCNCC3)nc2n1Cc1cccs1	ALOX15 inhib inconclusive, Tau fil binding 3.2µM, ERK AVP inh inconclusive, Pol III holo inh 25µM
O=C(OCC(=O)N1CCCC1)c1cncc(Br)c1	none
O=C(C1CCCN(S(=O)(=O)c2cccc3nsnc23)C1)N1CC=C(c2ccccc2)CC1 (stereo not drawn)	none
CN(C)c1ncc2nc(-c3ccccc3)c(=O)n(C)c2n1	Hsp90 Hop PPI 13µM
N#CCCn1c(=O)c(-c2ccc(F)cc2)nc2cnc(N3CCOCC3)nc21	none
CC1CCCN(c2ccc(C(=O)NCc3cccs3)cn2)C1 (stereo not drawn)	ERK AVP inh 16µM
COc1c(-c2coc3cc4c(cc3c2=O)CC(OC(C)=O)C(C)(C)O4)ccc2c1C=CC(C)(C)O2 (stereo not drawn)	ERK AVP inh 15.8µM (no result: Tau fil binding, Hsp90 Hop PPI, YjeE inh, Pol III holo inh)
Cc1cc(C)c2[nH]c(=O)c(C(c3nnnn3C(C)(C)C)N3CCN(C(=O)c4ccco4)CC3)cc2c1 (stereo not drawn)	none
N#CC1=C(N)N(c2ccccc2)C2=C(C(=O)CCC2)C1c1ccsc1 (stereo not drawn)	ERK AVP inh inconclusive
COC(=O)[C@@]1(Cc2ccccc2)[C@H]2c3cc(C(=O)N4CCCC4)n(Cc4ccccc4)c3C[C@H]2CN1C(=O)c1ccccc1	none (no result: ALOX15 inhib)
CCOc1ccc(-c2nc(=S)[nH][nH]2)cc1	ALOX15 inhib 25.1µM
COC(=O)c1ccc2ncccc2c1	ALOX15 inhib 7.94µM
